Reference: PubChem BioAssay AID1159580 (chemical genetic matrix, 2015)
About 2,000 (36%) of roughly 5,500 compounds were called active. Roughly 18% stayed inconclusive and do not appear here. Cut-off read from the data, not from the text of the source: active = normalized growth mostly below about 0.91 (no sharp cut-off); inconclusive = no clear call, values can overlap the other calls; inactive = mostly above about 0.92. The list shows a part of the results.

Assay: chemical genetic growth profiling, strain panel (AID 1159580);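 note: tested at 20 µM; growth read once vehicle control cultures reached saturation at 30 °C; 1 = growth at the plate median or of vehicle wells; lower values mean less growth of the strain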
Conditions: growth OD
[1] = S. cerevisiae deletion strains, locus YAL013W, strain DEP1, stronger effect = lower value
[2] = S. cerevisiae deletion strains, locus YBR229C, strain ROT2, stronger effect = lower value
[3] = S. cerevisiae deletion strains, locus YDL101C, strain DUN1, stronger effect = lower value
[4] = S. cerevisiae deletion strains, locus YDR150W, strain NUM1, stronger effect = lower value
[5] = S. cerevisiae deletion strains, locus YEL061C, strain CIN8, stronger effect = lower value
[6] = S. cerevisiae deletion strains, locus YGR078C, strain PAC10, stronger effect = lower value
[7] = S. cerevisiae deletion strains, locus YHR030C, strain SLT2, stronger effect = lower value
[8] = S. cerevisiae deletion strains, locus YHR087W, strain rtc3, stronger effect = lower value
[9] = S. cerevisiae deletion strains, locus YJR043C, strain POL32, stronger effect = lower value
[10] = S. cerevisiae deletion strains, locus YJR075W, strain HOC1, stronger effect = lower value
[11] = S. cerevisiae deletion strains, locus YLR039C, strain RIC1, stronger effect = lower value
[12] = S. cerevisiae deletion strains, locus YLR058C, strain SHM2 (second series), stronger effect = lower value
[13] = S. cerevisiae deletion strains, locus YLR085C, strain ARP6, stronger effect = lower value
[14] = S. cerevisiae deletion strains, locus YLR262C, strain YPT6, stronger effect = lower value
[15] = S. cerevisiae deletion strains, locus YML094W, strain GIM5, stronger effect = lower value
[16] = S. cerevisiae deletion strains, locus YMR219W, strain ESC1, stronger effect = lower value
[17] = S. cerevisiae deletion strains, locus YMR263W, strain SAP30, stronger effect = lower value
[18] = S. cerevisiae deletion strains, locus YNL128W, strain TEP1, stronger effect = lower value
[19] = S. cerevisiae deletion strains, locus YNL153C, strain GIM3, stronger effect = lower value
[20] = S. cerevisiae deletion strains, locus YNL298W, strain CLA4 (second series), stronger effect = lower value
[21] = S. cerevisiae deletion strains, locus YNL322C, strain KRE1, stronger effect = lower value
[22] = S. cerevisiae deletion strains, locus YNR030W, strain Alg12, stronger effect = lower value
[23] = S. cerevisiae deletion strains, locus YPL055C, strain LGE1, stronger effect = lower value
[24] = S. cerevisiae deletion strains, locus YPL241C, strain CIN2, stronger effect = lower value
[25] = S. cerevisiae deletion strains, locus YPR135W, strain CTF4, stronger effect = lower value

Measured: normalized growth

O=C(NNC(=O)c1ccc[nH]1)Nc1cc(Cl)cc(Cl)c1
inactive: [1] 1.01 | [2] 1 | [3] 0.991 | [4] 0.994 | [5] 0.996 | [6] 1 | S. cerevisiae deletion strains, locus YGR229C, strain SMI1, stronger effect = lower value 1.02 | [7] 1.07 | [8] 1.02 | [9] 1.01 | [10] 1.01 | S. cerevisiae deletion strains, locus YKL190W, strain CNB1, stronger effect = lower value 1.01 | [11] 1.05 | [12] 1.01 | [13] 1.04 | [14] 1.03 | [15] 0.992 | [16] 1 | [17] 1.02 | [18] 1.03 | [19] 0.988 | [20] 1.05 | [21] 0.996 | [22] 1.01 | S. cerevisiae deletion strains, locus YOL006C, strain TOP1, stronger effect = lower value 1.08 | [23] 1.02 | [24] 0.922 | [25] 1 | S. cerevisiae strains, strain wild type, stronger effect = lower value 1.02

O=C(Nc1ccc(F)cc1)c1cc(Br)ccc1O
inactive: S. cerevisiae deletion strains, locus YAR019C, strain CDC15, stronger effect = lower value 0.91 | S. cerevisiae deletion strains, locus YBL105C, strain PKC1, stronger effect = lower value 0.907 | S. cerevisiae deletion strains, locus YBR135W, strain CKS1, stronger effect = lower value 0.901 | S. cerevisiae deletion strains, locus YBR136W, strain MEC1, stronger effect = lower value 0.913 | S. cerevisiae deletion strains, locus YBR160W, strain CDC28, stronger effect = lower value 0.899 | S. cerevisiae deletion strains, locus YDL028C, strain MPS1, stronger effect = lower value 0.909 | [3] 0.952 | S. cerevisiae deletion strains, locus YDL108W, strain KIN28, stronger effect = lower value 0.897 | S. cerevisiae deletion strains, locus YDL132W, strain cdc53, stronger effect = lower value 0.94 | S. cerevisiae deletion strains, locus YDL214C, strain PRR2, stronger effect = lower value 0.867 | S. cerevisiae deletion strains, locus YDR226W, strain ADK1, stronger effect = lower value 0.941 | S. cerevisiae deletion strains, locus YDR477W, strain SNF1, stronger effect = lower value 0.882 | S. cerevisiae deletion strains, locus YER123W, strain YCK3, stronger effect = lower value 0.806 | S. cerevisiae deletion strains, locus YER133W, strain GLC7, stronger effect = lower value 0.908 | S. cerevisiae deletion strains, locus YFL029C, strain CAK1, stronger effect = lower value 0.894 | S. cerevisiae deletion strains, locus YFR003C, strain YPI1, stronger effect = lower value 0.907 | S. cerevisiae deletion strains, locus YFR019W, strain FAB1, stronger effect = lower value 0.901 | S. cerevisiae deletion strains, locus YGR040W, strain KSS1, stronger effect = lower value 0.797 | S. cerevisiae deletion strains, locus YGR052W, strain FMP48, stronger effect = lower value 0.901 | S. cerevisiae deletion strains, locus YGR092W, strain DBF2, stronger effect = lower value 0.614 | S. cerevisiae deletion strains, locus YHR079C, strain IRE1, stronger effect = lower value 0.827 | S. cerevisiae deletion strains, locus YHR082C, strain KSP1, stronger effect = lower value 0.813 | S. cerevisiae deletion strains, locus YHR205W, strain SCH9, stronger effect = lower value 0.615 | S. cerevisiae deletion strains, locus YIL147C, strain SLN1, stronger effect = lower value 0.918 | S. cerevisiae deletion strains, locus YJL095W, strain BCK1, stronger effect = lower value 0.791 | S. cerevisiae deletion strains, locus YJL128C, strain PBS2, stronger effect = lower value 0.957 | S. cerevisiae deletion strains, locus YJL157C, strain FAR1, stronger effect = lower value 0.83 | S. cerevisiae deletion strains, locus YJR016C, strain ILV3, stronger effect = lower value 0.923 | S. cerevisiae deletion strains, locus YJR066W, strain TOR1 (second series), stronger effect = lower value 0.904 | S. cerevisiae deletion strains, locus YJR066W, strain TOR1, stronger effect = lower value 0.786 | S. cerevisiae deletion strains, locus YKL048C, strain ELM1, stronger effect = lower value 0.891 | S. cerevisiae deletion strains, locus YKL067W, strain YNK1, stronger effect = lower value 0.853 | S. cerevisiae deletion strains, locus YKL101W, strain HSL1, stronger effect = lower value 0.817 | S. cerevisiae deletion strains, locus YKL193C, strain SDS22, stronger effect = lower value 0.901 | S. cerevisiae deletion strains, locus YKL203C, strain TOR2, stronger effect = lower value 0.873 | S. cerevisiae deletion strains, locus YLR133W, strain CKI1, stronger effect = lower value 0.835 | S. cerevisiae deletion strains, locus YLR403W, strain SFP1, stronger effect = lower value 0.834 | S. cerevisiae deletion strains, locus YML070W, strain DAK1, stronger effect = lower value 0.86 | S. cerevisiae deletion strains, locus YMR001C, strain CDC5, stronger effect = lower value 0.908 | S. cerevisiae deletion strains, locus YMR205C, strain PFK2 (second series), stronger effect = lower value 0.832 | S. cerevisiae deletion strains, locus YNL006W, strain LST8, stronger effect = lower value 0.923 | S. cerevisiae deletion strains, locus YNL020C, strain ARK1, stronger effect = lower value 0.797 | S. cerevisiae deletion strains, locus YNL161W, strain CBK1, stronger effect = lower value 0.913 | S. cerevisiae deletion strains, locus YNL183C, strain NPR1, stronger effect = lower value 0.758 | S. cerevisiae deletion strains, locus YNL207W, strain RIO2, stronger effect = lower value 0.907 | S. cerevisiae deletion strains, locus YNL222W, strain SSU72, stronger effect = lower value 0.902 | S. cerevisiae deletion strains, locus YNL307C, strain MCK1 (second series), stronger effect = lower value 0.776 | S. cerevisiae deletion strains, locus YOL078W, strain AVO1, stronger effect = lower value 0.898 | S. cerevisiae deletion strains, locus YOL136C, strain PFK27, stronger effect = lower value 0.837 | S. cerevisiae deletion strains, locus YOR061W, strain CKA2, stronger effect = lower value 0.773 | S. cerevisiae deletion strains, locus YOR119C, strain RIO1, stronger effect = lower value 0.881 | S. cerevisiae deletion strains, locus YOR231W, strain MKK1, stronger effect = lower value 0.845 | S. cerevisiae deletion strains, locus YOR329C, strain SCD5, stronger effect = lower value 0.912 | S. cerevisiae deletion strains, locus YPL031C, strain PHO85, stronger effect = lower value 0.865 | S. cerevisiae deletion strains, locus YPL153C, strain RAD53, stronger effect = lower value 0.777 | S. cerevisiae deletion strains, locus YPL204W, strain HRR25, stronger effect = lower value 0.862 | S. cerevisiae deletion strains, locus YPL209C, strain IPL1, stronger effect = lower value 0.909 | S. cerevisiae deletion strains, locus YPR025C, strain CCL1, stronger effect = lower value 0.907 | S. cerevisiae deletion strains, locus YPR106W, strain ISR1, stronger effect = lower value 0.914 | S. cerevisiae deletion strains, locus YPR111W, strain DBF20, stronger effect = lower value 0.893 | S. cerevisiae deletion strains, strain NNK1, stronger effect = lower value 0.927 | S. cerevisiae deletion strains, strain TSCII, stronger effect = lower value 0.902
active: S. cerevisiae deletion strains, locus YDL017W, strain CDC7, stronger effect = lower value 0.898 | S. cerevisiae deletion strains, locus YDR052C, strain DBF4, stronger effect = lower value 0.905 | S. cerevisiae deletion strains, locus YDR054C, strain cdc34, stronger effect = lower value 0.876 | S. cerevisiae deletion strains, locus YFL009W, strain cdc4, stronger effect = lower value 0.887 | S. cerevisiae deletion strains, locus YFR028C, strain CDC14, stronger effect = lower value 0.863 | S. cerevisiae deletion strains, locus YLR113W, strain HOG1, stronger effect = lower value 0.804 | S. cerevisiae deletion strains, locus YMR277W, strain FCP1, stronger effect = lower value 0.884 | S. cerevisiae deletion strains, locus YPL256C, strain CLN2, stronger effect = lower value 0.837

Clc1cc(Cl)cc(Br)c1
inactive: [1] 1.03 | [2] 1.02 | [3] 1.02 | S. cerevisiae deletion strains, locus YDL134C, strain PPH21, stronger effect = lower value 1.02 | [4] 1.04 | [5] 1.03 | [6] 1.01 | [7] 1.1 | [8] 1.05 | [9] 1.01 | [10] 1 | [11] 1.09 | [12] 1.02 | [13] 1.14 | [14] 1.07 | [15] 1.04 | [16] 1.02 | [17] 1.02 | [18] 1.02 | [19] 1.01 | [20] 1.08 | [21] 1.02 | [22] 1.05 | [23] 1.03 | [24] 1.04 | [25] 1.16
